PubChem BioAssay (NCATS)
Inconclusive results are not listed. Activity calls are given as the source filed them. Unless noted, the call rests on the fitted dose curve.

Legend:
[1] = qHTS for Inhibitors of the Functional Ribonucleoprotein Complex (vRNP) of Lassa (LASV) Arenavirus: LASV Primary Screen - GLuc reporter signal (AID 1347082; calls by dose curve; tested in HEK293 reporter line; further: nearly all actives have a fitted effect of over 60% in size; further: potency means the concentration at half of the fitted maximal effect; on activity change, negative = inhibition: on the % scale 0 is the no-effect control and ±100 the full control effect)
[2] = qHTS for Inhibitors of the Functional Ribonucleoprotein Complex (vRNP) of Lassa (LASV) Arenavirus: Viability assay - alamar blue signal for LASV Primary Screen (AID 1347083; calls by dose curve; tested in HEK293 reporter line; further: nearly all actives have a fitted effect of over 80% in size; further: potency means the concentration at half of the fitted maximal effect; on activity change, negative = reduced viability: on the % scale 0 is the no-effect control and ±100 the full control effect)
[3] = molecular target: Nucleoprotein (Lymphocytic choriomeningitis virus (strain Armstrong)) (UniProt P09992); experiment: qHTS for Inhibitors of the Functional Ribonucleoprotein Complex (vRNP) of Lymphocytic Choriomeningitis Arenaviruses (LCMV): LCMV Primary Screen - GLuc reporter signal (AID 1347086); further: nearly all actives have a fitted effect of over 70% in size; further: potency means the concentration at half of the fitted maximal effect; on activity change, negative = inhibition: on the % scale 0 is the no-effect control and ±100 the full control effect
[4] = Cytotoxicity counterscreen for inhibitors of SARS-CoV-2 cell entry (AID 1645845); further: nearly all actives have a fitted effect of over 50% in size; further: potency means the concentration at half of the fitted maximal effect
Procedure, shortened: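 Counterscreen run in the same HEK293-ACE2 line as the pseudotyped-particle entry assay, without particles. Viability after 48 h at 37 C was read as ATP luminescence, scaled between cell-containing and cell-free wells.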

[5] = Primary qHTS to identify inhibitors of SARS-CoV-2 cell entry (AID 1645846); settings: activity change, negative = inhibition: at 57.1 µM (top of the series) unless noted; further: nearly all actives have a fitted effect of over 45% in size
Procedure, shortened: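 Inhibition of spike-mediated entry was scored in human ACE2-transfected Expi293F cells. Particles were MLV-pseudotyped with Wuhan-Hu-1 S carrying a 19-aa C-terminal deletion; signal was luciferase after two days, scaled between spike PP and fusion-protein-free PP.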

[6] = Primary qHTS for inhibitors of SARS-S pseudo-typed particle cell entry (AID 1479145); further: on the % scale 0 is the no-effect control and ±100 the full control effect; nearly all actives have a fitted effect of over 45% in size
[7] = Primary qHTS for Huh7 cytotoxicity: counterscreen for inhibitors of MERS-S pseudotyped particle cell entry (AID 1479147); settings: outcome: dose series up to 57.1 µM unless noted
[8] = Primary qHTS for inhibitors of MERS-S pseudo-typed particle cell entry (AID 1479149); further: nearly all actives have a fitted effect of over 60% in size
[9] = Primary qHTS for Vero E6 cytotoxicity: counterscreen for inhibitors of SARS-S pseudo-typed particle cell entry (AID 1479150); settings: outcome: dose series up to 57.1 µM unless noted
[10] = molecular target: Nuclear receptor subfamily 1 group I member 3 (Homo sapiens) (UniProt Q14994); experiment: Primary qHTS for antagonist of constitutive androstane receptor (CAR) against the NCATS DSHEA and TCM libraries (AID 1794836; active means well fitted curve in the direction sought with a large enough effect;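 further: HepG2 cells stably expressing hCAR with CYP2B6 luciferase reporter stimulated by CITCO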)
Procedure, shortened: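 HepG2-CYP2B6-hCAR cells, attached 5 h, given compounds plus CITCO agonist […], incubated 24 h at 37 C. Luciferase luminescence read, multiplexed with CellTiter-Fluor viability (Ex/Em 405/540 nm).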

Chain of Nucleoprotein (Lymphocytic choriomeningitis virus (strain Armstrong)) (P09992 whole entry, looked up): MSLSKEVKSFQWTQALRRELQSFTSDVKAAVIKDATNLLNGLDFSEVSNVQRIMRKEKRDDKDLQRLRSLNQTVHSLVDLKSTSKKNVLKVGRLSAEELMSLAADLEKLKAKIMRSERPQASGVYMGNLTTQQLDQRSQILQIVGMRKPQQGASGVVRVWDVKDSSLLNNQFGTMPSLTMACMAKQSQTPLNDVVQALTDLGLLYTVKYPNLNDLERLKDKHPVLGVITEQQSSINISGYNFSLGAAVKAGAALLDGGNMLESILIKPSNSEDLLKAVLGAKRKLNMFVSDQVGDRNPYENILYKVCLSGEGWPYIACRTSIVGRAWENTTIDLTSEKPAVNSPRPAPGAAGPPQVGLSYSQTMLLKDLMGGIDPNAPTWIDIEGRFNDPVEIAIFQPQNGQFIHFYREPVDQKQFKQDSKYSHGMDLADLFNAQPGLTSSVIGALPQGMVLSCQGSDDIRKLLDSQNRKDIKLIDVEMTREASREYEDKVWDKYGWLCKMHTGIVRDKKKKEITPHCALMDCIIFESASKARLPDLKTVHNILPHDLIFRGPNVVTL
Chain of Nuclear receptor subfamily 1 group I member 3 (Homo sapiens) (Q14994 whole entry, looked up): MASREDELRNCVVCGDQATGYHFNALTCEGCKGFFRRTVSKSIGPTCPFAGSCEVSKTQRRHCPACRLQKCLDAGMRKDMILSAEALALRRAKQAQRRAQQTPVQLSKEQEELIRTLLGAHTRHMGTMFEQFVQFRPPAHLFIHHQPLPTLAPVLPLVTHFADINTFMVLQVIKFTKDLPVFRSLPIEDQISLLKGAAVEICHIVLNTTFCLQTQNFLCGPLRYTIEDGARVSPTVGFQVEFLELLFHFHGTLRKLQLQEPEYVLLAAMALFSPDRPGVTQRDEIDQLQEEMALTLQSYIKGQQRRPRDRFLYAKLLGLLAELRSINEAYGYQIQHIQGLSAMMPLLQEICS

N[C@@]1(C(=O)O)CS(=O)(=O)[C@H]2[C@H](C(=O)O)[C@H]21
inactive: Potency [1] | Potency [3] | Potency [4] | Potency [5]
active: Potency [2] 19.3 µM

CCCCC/C=C\C\C=C/C=C/C=C/[C@@H](O)[C@@H](O)CCCC(=O)O
inactive: activity change, negative = inhibition [1] -2.59% [at 0.757 µM] | activity change, negative = reduced viability [2] 14.4% [at 0.757 µM] | activity change, negative = inhibition [3] -32.8% [at 0.757 µM]

C[C@]12C=CC(=O)C=C1CC[C@@H]1[C@@H]2CC[C@]2(C)C(=O)CC[C@@H]12
inactive: Potency [1] | Potency [2] | Potency [3]

COc1c2ccoc2c(OC[C@@H](O)C(C)(C)OC)c2oc(=O)ccc12
inactive: Potency [1] | Potency [2] | Potency [3]

CCCCCCCCCCCCCCCC(N)=O
inactive: activity change, negative = inhibition [1] 1.8% [at 5.82 µM] | activity change, negative = reduced viability [2] 2.57% [at 5.82 µM] | activity change, negative = inhibition [3] -29.4% [at 5.82 µM]

Cc1cccc(-c2[nH]c(C(C)(C)C)nc2-c2ccc3c(c2)OCO3)n1
active: Potency [1] 10.9 µM | Potency [2] 7.69 µM | Potency [3] 7.69 µM | Potency [4] 17.8 µM

Cc1ncc(C[n+]2csc(CCO)c2C)c(N)n1
inactive: Potency [1] | Potency [2] | Potency [3] | Potency [6] | outcome [7] | Potency [8] | outcome [9] | Potency [4] | Potency [10]

COc1ccc(-c2cc3c(C)nc(N)nc3n(C3CCC(OCCO)CC3)c2=O)cn1 (stereo not drawn)
active: Potency [1] 0.153 µM | Potency [2] 0.0544 µM | Potency [3] 0.153 µM

Cc1cc(OCCCS(C)(=O)=O)cc(C)c1-c1cccc(COc2ccc3c(c2)OC[C@H]3CC(=O)O)c1
inactive: Potency [1] | Potency [2] | Potency [3] | Potency [4]

CC(=O)/C=C/C1C(C)=CCC(C)C1(C)C (stereo not drawn)
inactive: Potency [1] | Potency [2] | Potency [3]

CC(C)=CC[C@@H](O)C1=CC(=O)c2c(O)ccc(O)c2C1=O
inactive: Potency [1] | Potency [2] | Potency [3] | Potency [4] | Potency [5]

C[C@@H](NCc1cc2ccccc2[nH]1)c1cccc2ccccc12
active: Potency [4] 31.6 µM
inactive: Potency [1] | Potency [2] | Potency [3]

Nc1ncnc2c1ncn2[C@@H]1O[C@H](CO)C[C@@H]1O
inactive: Potency [1] | Potency [2] | Potency [3]

COc1cc(Cl)cn2c(-c3cccc(NC4CNC4)n3)cnc12
active: Potency [2] 21.7 µM
inactive: Potency [1] | Potency [3]

C=C(C)[C@@]12OC3(c4ccccc4)O[C@@H]1[C@@H]1[C@@H]4O[C@]4(CO)[C@@H](O)[C@]4(O)C(=O)C(C)=C[C@H]4[C@@]1(O3)[C@H](C)[C@H]2OC(=O)/C=C/C=C/c1ccccc1
inactive: Potency [1] | Potency [2] | Potency [3]

Cc1ccc2nc(NC(=O)CSc3nc4c(c(=O)n3-c3ccccc3)SCC4)sc2c1
-16.9%: activity change, negative = inhibition [5]
active: Potency [1] 19.3 µM | Potency [2] 17.2 µM | Potency [3] 8.63 µM
inactive: Potency [4]
